ChEMBL document CHEMBL5308541, “MAIP: An Open-Source Tool to Enrich High-Throughput Screening Output and Identify Novel, Druglike Molecules with Antimalarial Activity” (ACS Med Chem Lett, 2023)
The whole screen tested about 4,800 compounds, of which about 410 (8.5%) showed an effect of 50% or more. This is one part of a sample in which strong results are shown more often than they occur.

Test system: Plasmodium falciparum
Experiment: Confirmatory screen in NF54 pLDH assay, in single point, at 2uM, 72h
Format: functional, Erythrocyte
Details: timepoint 72 hour

SMILES	% Inhibition
Fc1ccc(N2CC[C@H](CN3CCC(c4c[nH]c5ccccc45)(c4c[nH]c5ccccc45)CC3)C2)cc1	102%
CN1C2CCC1CC(OC(=O)C1CCC(C(=O)OC3CC4CCC(C3)N4C)(c3ccccc3)c3ccccc31)C2 (stereo unspecified)	63%
O[C@@H](CNCc1ccc2c(c1)CCO2)c1ccc(F)c(F)c1	74%
CN1CCC(N(C)c2ccccc2CNC[C@@H](O)c2cccc(Cl)c2)CC1	17%
CC(C)(C)c1ccc(CNC[C@H](O)c2ccc(F)cc2F)cc1	91%
CN1CCN(c2ccc(C(F)(F)F)cc2NCc2cnc[nH]2)CC1	92%
COc1ccc(CCNCc2ccc3[nH]cnc3c2)c(Cl)c1	48%
CCN(C(C)=O)c1nc(CN2CC=C(c3c[nH]c4cc(F)ccc34)CC2)cs1	20%
CN(C)CC12CNCC1CN(c1ccnc3cc(Cl)ccc13)C2 (stereo unspecified)	97%
Oc1ccc(C2=CCN(Cc3cccc4[nH]ccc34)CC2)cc1	38%
CCCOc1cncc(-c2ccc3c(c2)CNCC3)c1	8%
